# Results published in PubChem BioAssay AID651687 (Broad Institute, 2012).
# Where “and” joins values, the source holds several entries; their conditions need not be identical. Equal entries are not always repeated. In all, about 350,000 compounds went through this assay and about 600 (0.17%) were called active.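 Rule for the calls: active = every replicate shows inhibition of at least 40%; inconclusive = mean inhibition at least 40% but some replicate below; inactive = the rest.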 The entries come from a sample that favours actives as a whole. Some compounds were tested as several samples or in several runs, with calls that do not always agree.
# Experiment: compounds lowering acetylated PGC1a in cells – cell-based, U2OS, AlphaScreen, inhibitor mode, primary screen (AID 651687);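 note: 0% = neutral control wells and 100% = positive control wells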
# Settings: U2OS PGC1a acetylation, AlphaScreen anti-acetyl-lysine; at 15.6 µM; stronger effect = higher value; with virally co-expressed GCN5 acetyltransferase
row,Structure (SMILES),inhibition
1,COc1ccc(S(=O)(=O)Nc2ccc3c(c2)C(=O)N([C@H](C)CO)C[C@H](C)[C@@H](CN(C)C)OCCCC[C@H](C)O3)cc1,-0.646% (inactive) and 1.73% (inactive)
2,C[C@H]1CN([C@@H](C)CO)C(=O)c2cc(NC(=O)Nc3ccccc3)ccc2O[C@H]1CN(C)S(C)(=O)=O,-6.24% (inactive)
3,C[C@H](CO)N1C[C@H](C)[C@H](CN(C)Cc2ccccn2)Oc2ncc(C#CCc3ccccc3)cc2C1=O,-0.518% (inactive)
4,COCCCNC(=O)[C@@]1(Cc2ccccc2)COC(c2ccc(OCCCO)cc2)=N1,4.46% (inactive)
5,COc1cc(NC(=O)c2[nH]cnc2C(N)=O)cc(C(=O)Nc2cccc(C(F)(F)F)c2)c1,62.8% (active)
6,C[C@@H]1CN([C@@H](C)CO)C(=O)c2cc(NS(C)(=O)=O)ccc2O[C@H]1CN(C)C(=O)Nc1ccc(F)cc1,0.678% (inactive)
7,O=C(C1CCCC1)N1CC(=O)N2[C@H](CO)[C@H](c3ccc(Br)cc3)[C@@H]2C1,-9% (inactive)
8,O=C(N/N=C\c1cc2c(cc1Cl)OCO2)c1ccc(Br)s1,-10.7% (inactive)
9,O=C(C[C@@H]1C[C@@H]2c3cc(NC(=O)Nc4ccccc4F)ccc3O[C@@H]2[C@@H](CO)O1)NCCc1ccccc1,9.83% (inactive)
10,O=C(c1snnc1-c1ccccc1)N1CCOCC1,17.2% (inactive)
11,Cc1cccc(-c2ccc(C3[C@@H]4CN(C(=O)Nc5ccc(C(F)(F)F)cc5)C[C@H]3N4)cc2)c1 (stereo not given in full),92.4% (active) and 92.8% (active)
12,Cc1noc(C)c1S(=O)(=O)Nc1ccc2c(c1)CC(=O)N([C@H](C)CO)C[C@@H](C)[C@@H](CN(C)C)O2,4.76% (inactive)
13,O=C(O)C[C@H]1C[C@@H]2c3cc(NC(=O)Nc4ccc(C(F)(F)F)cc4)ccc3O[C@@H]2[C@@H](CO)O1,-2.34% (inactive)
14,CCCN1C[C@@H](C)[C@@H](OC)CN(C)C(=O)c2cc(NC(=O)c3ccccc3)ccc2OC[C@H]1C,-3.59% (inactive)
15,C[C@@H]1CCCCO[C@@H](CN(C)C(=O)CCCN(C)C)[C@H](C)CN([C@@H](C)CO)C(=O)c2cc(NC(=O)Nc3ccccc3)ccc2O1,20% (inactive)
16,C[C@@H](O)C#Cc1ccc([C@H]2[C@H](CO)N3CCCCN(C(=O)c4ccc(F)cc4)C[C@@H]23)cc1,-2.34% (inactive)
17,Cc1ccc(-c2c[n+](CC(=O)Nc3ccccc3)c3n2CCC3)cc1,43.3% (active)
18,C[C@@H]1CN([C@H](C)CO)C(=O)c2cc(NC(=O)Nc3ccc(F)cc3)ccc2O[C@@H](C)CCCCO[C@@H]1CN(C)S(=O)(=O)c1cn(C)cn1,-2.5% (inactive)
19,Cc1noc(C)c1NC(=O)N(C)C[C@@H]1OCCCC[C@H](C)Oc2ccc(NS(=O)(=O)c3c(C)noc3C)cc2C(=O)N([C@@H](C)CO)C[C@@H]1C,-1.1% (inactive)
20,COc1ccc(S(=O)(=O)Nc2ccc3c(c2)C(=O)N([C@H](C)CO)C[C@H](C)[C@@H](CN(C)Cc2ccccc2)OCCCC[C@@H](C)O3)cc1,-2.9% (inactive)
21,CN(C)C(=O)c1cccc(-c2ccc(C3[C@@H]4CN(S(=O)(=O)c5ccc(F)cc5)C[C@H]3N4)cc2)c1 (stereo not given in full),-5.35% (inactive) and -8.12% (inactive)
22,O=C(C1CCCCC1)N1C[C@@H]2N[C@H](C1)C2c1ccc(-c2cccc(F)c2)cc1 (stereo not given in full),-62.3% (inactive) and -12.6% (inactive)

row,Structure (SMILES),inhibition
1,CCOC(=O)c1ccc2[nH]c3c(c2c1)CCCC3NC=O (stereo not given),5% (inactive)
2,COc1ccc(NC(=O)CN2C(=O)NC(C)(c3ccccc3)C2=O)cn1 (stereo not given),0.857% (inactive)
3,CC(C)CC#Cc1ccc2c(c1)O[C@H](CN(C)C(=O)C1CC1)[C@@H](C)CN([C@@H](C)CO)S2(=O)=O,3.73% (inactive)
4,C[C@@H]1CN([C@@H](C)CO)C(=O)c2cc(NC(=O)c3ccncc3)ccc2O[C@@H]1CN(C)S(C)(=O)=O,6.79% (inactive)
5,COc1cccc(-c2cn(CC[C@@H]3CC[C@@H](NC(C)=O)[C@@H](CO)O3)nn2)c1,22.5% (inactive)
6,C[C@H]1CN([C@@H](C)CO)C(=O)c2cccc(NC(=O)Nc3ccccc3)c2O[C@H]1CN(C)S(=O)(=O)c1ccc(F)cc1,-3.23% (inactive)
7,Cc1cc(C(=O)Nc2cccc3c2O[C@@H](CN(C)S(=O)(=O)c2ccc(F)cc2)[C@@H](C)CN([C@H](C)CO)C3=O)n(C)n1,4.7% (inactive)
8,COc1ccc(NC(=O)N2CC(=O)N3[C@H](CO)[C@@H](c4ccc(-c5ccc(C)cc5)cc4)[C@H]3C2)cc1,5.16% (inactive)
9,O=C(C[C@@H]1CC[C@@H](NS(=O)(=O)c2ccccc2)[C@H](CO)O1)NCc1ccc(Cl)c(Cl)c1,-0.169% (inactive)
10,Cc1cc(C)nc(SC(C)C(=O)N/N=C/c2cccs2)n1 (stereo not given),-4.85% (inactive)
11,C[C@H]1CN([C@@H](C)CO)S(=O)(=O)c2ccc(C#CC3(O)CCCC3)cc2O[C@@H]1CN(C)C(=O)Nc1cccc(F)c1,-10% (inactive)
12,O=C(Nc1ccc(C(F)(F)F)cc1)N[C@@H]1CC[C@H](CCNC(=O)c2ccccc2F)O[C@H]1CO,10.8% (inactive)
13,CN1/C(=C\C(=O)c2oc3ccccc3c2N)C(C)(C)c2ccccc21,86.9% (active)
14,Cc1[nH]c(=O)c(C(=O)/C=C/c2ccccc2)c2c1CCCC2,53.2% (active)
15,CCNC(=O)C[C@@H]1CC[C@@H]2[C@H](COc3ccc(NC(=O)Nc4cccc(C)c4)cc3C(=O)N2C)O1,0.938% (inactive)
16,COc1ccc(C(N)c2csc(NC(=O)Nc3cccc(C(F)(F)F)c3)n2)cc1 (stereo not given),-29.2% (inactive)
17,Cc1oc2c(c1C(=O)N1CCOCC1)C(=O)c1ccccc1C2=O,42.9% (active)
18,CC(C)NC(=O)Nc1ccc2c(c1)C(=O)N([C@@H](C)CO)C[C@H](C)[C@H](CN(C)S(=O)(=O)c1ccc(Cl)cc1)OCCCC[C@H](C)O2,-18.6% (inactive)
19,O=[N+]([O-])c1c(NCCO)cc(Sc2nc3ccccc3s2)c2nonc12,45% (active)
20,C[C@@H]1CCCCO[C@@H](CN(C)C(=O)C2CCCCC2)[C@H](C)CN([C@H](C)CO)C(=O)c2cc(NC(=O)c3ccccc3)ccc2O1,-4.75% (inactive)
21,COc1ccc(-c2ccc(CCC(=O)O)n2-c2ccc(O)cc2)cc1,1.05% (inactive)
22,N#Cc1ccc(-c2ccc(C3[C@@H]4CN(S(=O)(=O)c5ccc(F)cc5)C[C@H]3N4)cc2)cc1 (stereo not given in full),-1.35% (inactive) and 58.1% (active)

row,Structure (SMILES),inhibition
1,Cc1ccc(C(=O)N2CCN(S(=O)(=O)N3CCOCC3)CC2)cc1,-14.3% (inactive)
2,C[C@@H]1CN([C@@H](C)CO)C(=O)c2cccc(NC(=O)c3ccc(-c4nccs4)cc3)c2O[C@H]1CN(C)C(=O)Nc1ccccc1,-1.84% (inactive)
3,COc1ccc(NS(=O)(=O)c2ccc(F)cc2F)cn1,0.335% (inactive)
4,Cc1ccnc(NC(=O)c2ccc(Cl)c([N+](=O)[O-])c2)c1,3% (inactive)
5,C[C@H](CO)N1C[C@H](C)[C@H](CN(C)S(=O)(=O)c2cn(C)cn2)Oc2c(NC(=O)c3ccncc3)cccc2C1=O,-3.09% (inactive)
6,O=C(C[C@@H]1CC[C@H](NC(=O)Nc2ccc3c(c2)OCO3)[C@H](CO)O1)NCc1ccccc1,2.06% (inactive)
7,N[C@@H](Cc1ccccc1)C(=O)N1CCOCC1,-8.48% (inactive)
8,Cn1cnc(S(=O)(=O)N2CC[C@@H]3[C@H]2c2cc(C#Cc4cccc(F)c4)ccc2N[C@@H]3CO)c1,-5.83% (inactive)
9,O=C(C[C@H]1C=C[C@@H](NC(=O)c2cnccn2)[C@H](CO)O1)NCc1ccccc1F,-3.99% (inactive)
10,O=C(CC(F)(F)F)N1C[C@H]2[C@@H](c3ccccc31)[C@H](CO)N2C(=O)Cc1cccnc1,0.596% (inactive)
11,CCC(=O)N1CC(=O)N2[C@@H](CO)[C@H](c3ccc(C#CCC(C)C)cc3)[C@@H]2C1,-4.62% (inactive)
12,Cc1ccc(S(=O)(=O)N2C[C@H](O)COC[C@@H]3O[C@@H](CC(=O)NCC4CCCCC4)CC[C@H]32)cc1,-0.708% (inactive)
13,CO[C@H]1CN(C)C(=O)c2cc(NC(=O)c3nc4ccccc4s3)ccc2OC[C@H](C)N(Cc2cccnc2)C[C@@H]1C,7.17% (inactive)
14,O=C(Nn1cnnc1)c1ccc([N+](=O)[O-])cc1,-2.58% (inactive)
15,CN1/C(=C\C=C2\N=C(c3ccc(F)cc3)OC2=O)C(C)(C)c2ccccc21,-0.203% (inactive)
16,COc1ccccc1S(=O)(=O)N[C@@H]1C=C[C@H](CC(=O)N2CCN(C)CC2)O[C@@H]1CO,6.82% (inactive)
17,O=C(C1CCCC1)N1CC(=O)N2[C@@H](CO)[C@H](c3ccc(C#CC4CCCC4)cc3)[C@@H]2C1,-10.1% (inactive)
18,N#Cc1ccc(-c2ccc(C3[C@@H]4CN(S(=O)(=O)c5ccccc5F)C[C@H]3N4)cc2)cc1 (stereo not given in full),-0.54% (inactive) and -4.45% (inactive)
19,O=C(Nc1ccc2ccccc2c1[N+](=O)[O-])c1ccccc1,14% (inactive)
20,CCCN1C[C@@H](C)[C@@H](OC)CN(C)C(=O)c2cc(NC(=O)C3CCC3)ccc2OC[C@H]1C,-10.1% (inactive)
21,CO[C@H](C(=O)N(C)C[C@@H]1OCc2ccccc2-c2c(n(C)c3ccccc23)C(=O)N([C@@H](C)CO)C[C@H]1C)c1ccccc1,-1.42% (inactive)
